# Results from PubChem BioAssay (NCATS).
# Records with an inconclusive call do not appear. Unmarked numbers belong to inactive results. Active and inactive are the calls of the source. Calls come from the whole dose curve; as a rule, active = well fitted cell-killing curve with a large enough effect; inconclusive = small, poorly fitted or top-dose-only effect; inactive = no such curve, though single readings can be large or run the other way.
# Assay: qHTS of pediatric cancer cell lines to identify multiple opportunities for drug repurposing: Primary screen for Rh30 cells (AID 1347107); note: nearly all actives have a fitted effect of over 75% in size
# Conditions: Rh30 rhabdomyosarcoma viability, CellTiter-Glo luminescence, 48 h; series mostly up to 46 µM; activity change, negative = cytotoxic: at the top concentration
# Method in brief: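 Cells (500-1,000/well) rested 5 h, then received compounds for 48 h; metabolically active cells were measured by CellTiter-Glo luminescence. Final concentrations spanned up to 46 µM (MIPE, 11-point) or 0.59 nM-46 µM (NPC, 8-point) in primary screens, 11-point in follow-ups.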
# % is set by controls: 0 for no effect and ±100 for the full control effect.
SMILES,"activity change, negative = cytotoxic",Potency
CCNc1nc(Cl)nc(NCC)n1,11.6%,–
COc1ccc(C(=O)N2CCCC2=O)cc1,–,inactive
CNC(C)Cc1ccc2c(c1)OCO2 (stereo not drawn),10.4% [at 92.7 µM],–
ClCc1cccc(Cl)c1,14.6%,–
COP(=S)(OC)Oc1ccc(Sc2ccc(OP(=S)(OC)OC)cc2)cc1,25.6%,–
CN1C(=O)[C@@H](NC(=O)c2cc3ccccc3[nH]2)N=C(c2ccccc2)c2ccccc21,-15.5%,–
CC(CC(C#N)(c1ccccc1)c1ccccc1)N(C)C (stereo not drawn),-13.8% [at 92.7 µM],–
Cc1nnc2n1-c1sc(CCc3ccc(CC(C)C)cc3)cc1C(c1ccccc1Cl)=NC2C (stereo not drawn),9.16%,–
C[C@@H]1C[C@@H]([C@H](O)CC2CC(=O)NC(=O)C2)C(=O)[C@@H](C)C1,-19.5%,–
CCN(CC)CCOC(=O)C(C)(c1ccccc1)c1ccccc1,-3.8%,–
CCOC(=O)C(c1c(O)c2ccccc2oc1=O)c1c(O)c2ccccc2oc1=O,27.1%,–
C[C@H]1CNCCc2ccc(Cl)cc21,21.3%,–
CC(C)C(Br)C(=O)NC(N)=O (stereo not drawn),11.4%,–
CCS(=O)(=O)C(C)(C)S(=O)(=O)CC,4.61%,–
C[C@@H]1CN(C2CCC(C#N)(c3ccc(F)cc3)CC2)CC[C@]1(C(=O)O)c1ccccc1 (stereo partly drawn),9.35%,–
NCc1cccnc1,6.4%,–
CC(C)(O)C(Cl)(Cl)Cl,26.8%,–

SMILES,"activity change, negative = cytotoxic",Potency
CC1N=C(N)OC1c1ccccc1 (stereo not drawn),-7.72% [at 92.7 µM],–
Oc1ccc2[nH]cc(CCCCN3CC=C(c4ccccc4)CC3)c2c1,4.57%,–
CCO[C@H]1O[C@@H]2OC3(C)CC[C@H]4[C@H](C)CC[C@@H]([C@H]1C)[C@@]24OO3,10.1%,–
C1CN2CCC1CC2,31.4%,–
COP(=O)(OC)OC=C(Cl)Cl,18.3%,–
CC(Cc1ccc2c(c1)OCO2)NO (stereo not drawn),-1.09% [at 92.7 µM],–
COCC(=O)N(c1c(C)cccc1C)C(C)C(=O)OC (stereo not drawn),19.8%,–
CC1COC2(c3ccccc3Cl)c3cc(Cl)ccc3NC(=O)CN12 (stereo not drawn),20.4%,–
CCOC(=O)c1ncn2c1CN(C)C(=O)c1c(I)cccc1-2,19%,–
Sc1ccccc1Cl,13.3%,–
CCN(CC)C(C)C(=O)c1ccccc1 (stereo not drawn),32.3%,–
COc1ccc2c(C(=O)c3ccc(Cl)cc3)c(C)n(CC(=O)O)c2c1,-18.2%,–
NC(=O)OCCCc1ccccc1,21%,–
CCN(CC)Cc1nccn1-c1ccc([N+](=O)[O-])cc1C(=O)c1ccccc1Cl,11.8%,–
O=C1NCN(c2ccccc2)C12CCN(CCCOc1ccc(F)cc1)CC2,2.07%,–
C[C@]12Cc3nonc3C[C@@H]1CC[C@@H]1[C@@H]2CC[C@@]2(C)[C@H]1CC[C@]2(C)O,6.69%,–
